Pf Dd2 growth – blocks in vitro growth of P. falciparum Dd2; P. falciparum Dd2 growth, SYBR Green, 72 h; Potency, µM (doses to about 28.9 µM), actives largely listed as inhibitors; hit rate 4.3% among 120,000; active = well fitted inhibition curve with a large enough effect; note: nearly all actives have a fitted effect of over 65% in size
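Infected erythrocytes (Dd2, 0.3% parasitemia, 2.5% hematocrit final) are added to compound in RPMI-1640/Albumax II medium, grown 72 h at 37C in low oxygen, then lysed with saponin/Triton-X containing SYBR Green and read by fluorescence.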
Each line names hits and unclear results; the compound was inactive in the other large screens. Shown is part of a subset that was picked to be rich in hits.

CCOc1ccccc1CNC(=O)c1cc2c(N3CCCC3)nc(C)cn2n1	none
CC1CCC2(CC1)NC(=O)N(CC(=O)Nc1ccc(Br)cc1F)C2=O (stereo unspecified)	none
COc1ccc(CNC(=O)C2CCN(c3nnc(C)c4c(C)n(-c5ccc(C)cc5)nc34)CC2)cc1	Pf Dd2 growth 7.94µM
O=C(Nc1ccc(-c2nnc3n2CCCC3)cc1)c1ccc[nH]c1=O	none
Cc1ccc(-c2cc3c(=O)n(CCNC(=O)c4ccc(N(C)C)cc4)ccn3n2)c(C)c1	Pf Dd2 growth 10µM
CC1(c2ccccc2)N(Cc2ncccn2)C(=O)OC12CCN(Cc1cccc(O)c1)CC2 (stereo unspecified)	none
O=C(COc1ccc(F)cc1)N1CC(c2nc(CCOCC3CCOCC3)no2)C1	none
CCc1nccc(CN2CCC(c3nn(C)c(=O)n3CC)CC2)n1	none
O=C1NCCCCCCN(Cc2cccc(F)c2)[C@H]2C[C@H](C(=O)N3CCc4ccccc4C3)C[C@@H]12	Pf Dd2 growth 3.55µM
COc1ccc(-c2ccc3c(n2)c(=O)ncn3Cc2ccccc2)cn1	none
O=C(NC1CCN(Cc2ccccc2)CC1)C1CCCN(c2cnn(Cc3ccccc3)c(=O)c2)C1 (stereo unspecified)	none
COc1ccccc1NC(=O)CSC1=Nc2ccccc2C2=NC(CCC(=O)NCCc3ccccc3)C(=O)N12 (stereo unspecified)	none
CNC(=O)[C@@H]1C[C@@H](n2cc(CNC(=O)Nc3cc(F)ccc3F)nn2)CN1	none
C[S+](=O)([O-])N1Cc2ccccc2CC2(CCCN2Cc2ccccc2)C1 (stereo unspecified)	none
COCCNC(=O)C1COC2(CCN(C(=O)c3ccc(OC)cc3)CC2)N1C(=O)c1ccccc1 (stereo unspecified)	none
CCCC1(CO)CCCN(CCc2cnn(C)c2)C1 (stereo unspecified)	none
FC(F)(F)c1ccc(CN2CC[C@H](c3nnc(-c4ccccc4)o3)C2)cc1	none
O=C(O)CCC(=O)N1CCCC2(Cc3ccccc3N(C(=O)c3ccc(Cl)cc3)C2)C1 (stereo unspecified)	none
Cc1ccccc1[C@H]1C[C@@H](O)[C@@H](O)[C@@H]1NC(=O)c1ccc(C(F)(F)F)cc1	none
COc1cccc(CNC(=O)Cn2cc3c(n2)-c2c(oc(C(=O)N4CCCC4)c2C)CC3)c1	none
Cc1ccccc1CN1CC[C@H](c2nc3ncccc3[nH]2)C1	Pf Dd2 growth 31.6µM
O=c1c2ccccc2nc(/C=C\c2ccc(F)cc2)n1-c1ccccc1F	none
COC[C@@H]1CN(C(=O)c2occc2C)C[C@H]1c1ccncc1	none
O=C(Cc1ccsc1)N1CC(c2nnc(-c3ccncc3)o2)C2(CCOCC2)C1 (stereo unspecified)	none
CC(=O)Nc1ccc(C2(C(=O)N3CCC(N4CCCCC4)CC3)CCCCC2)cc1	Pf Dd2 growth 13µM
Cc1[nH]nc(CCC(=O)N2CC[C@H](N3CCOCC3)[C@H](CCC(=O)O)C2)c1C	none
O=C1CN(c2ccc(C(=O)N3C[C@@H](C(=O)O)[C@H](C4CC4)C3)cc2)C(=O)N1	none
Cc1ccccc1C(=O)N[C@H]1[C@H](O)[C@H](O)C[C@@H]1c1ccc(C(F)(F)F)cc1	Pf Dd2 growth 3.55µM
O=C(Cc1ccccc1F)N1CCC2(CCCCO2)CC1	none
O=Cc1cccc(-c2ccccc2F)c1	none
Clc1cccnc1-c1cc(NCc2ccccn2)nc2[nH]ccc12	Pf Dd2 growth 8.9µM
Cc1noc(C2CCCN2C(=O)c2cccc(CC3CCNCC3)c2)n1 (stereo unspecified)	none
COC(=O)C1=CN(CC(=O)Nc2cccc(C)c2C)S(=O)(=O)N=C1C	none
O=[S+]1([O-])NC2(CCN(CC3CCOCC3)CC2)COc2ccccc21	none
CCOc1ncccc1C(=O)NC1CC(c2nnc(CN(C)C)n2C)C1 (stereo unspecified)	none
CS(=O)(=O)c1ccc(CN2CCOC[C@H]2c2ncc(-c3cccc(Cl)c3)[nH]2)cc1	none
CN1CCC(Cc2ccc(C(=O)NCC3CCCCC3)cc2)CC1	none
CC(C)C(=O)N1Cc2ccccc2CC2(CCN(CC3CCNCC3)C2)C1 (stereo unspecified)	none
COc1ccc(C(=O)N2CCC(c3n[nH]c(=O)n3-c3ccc(C)cc3)CC2)c(OC)n1	none
O=C(Cn1c(=O)n(Cc2nc(-c3ccccc3)no2)c(=O)c2cc3c(cc21)OCO3)Nc1ccc(Cl)cc1	Pf Dd2 growth 10µM
CN(C)c1ccc(CN2C[C@H](O)C[C@H]2c2nc(-c3cccnc3)no2)cc1	none
CCCNC(=O)C1COC2(CCN(C(=O)c3ccc(OC)cc3)CC2)N1C(=O)c1ccc(OC)cc1 (stereo unspecified)	none
CC1CCCN(c2ncnc3c2CN(c2ccccc2F)C(=O)CN3C)C1 (stereo unspecified)	none
Cc1nnnn1CC(=O)Nc1nn(Cc2ccccc2)c2cccc(OC(C)C)c12	none
CC1(c2noc(-c3ccccn3)n2)CCN(C(=O)CCc2nc3ccc(Cl)cc3[nH]2)CC1	Pf Dd2 growth 5.6µM
Cc1c(Cl)cccc1NC(=O)N1CCCC(Cn2cnc3cccnc32)C1 (stereo unspecified)	none
C[C@@H]1CN(C(=O)c2ccc(F)cc2F)CC[C@@]1(O)C1CCOCC1	none
CC(C)(C)OC(=O)N1CCC(c2c(C(=O)NCCc3ccccc3)cnn2-c2ccc(F)cc2)CC1	Pf Dd2 growth 11µM
COc1ccc(C(=O)Nc2ccc([C@@H](O)[C@H]3COCC(=O)N3CC3CCCCC3)cc2)cc1	none
Cc1ccc(C(=O)NC(C(=O)N2CCCC2)C2CCN(C(=O)c3ccccc3F)CC2)cc1 (stereo unspecified)	none
Cc1cc2ncc(C(=O)NCCc3ccccn3)cn2n1	none
CCS(=O)(=O)c1ncc(Cl)c(C(=O)N(Cc2ccccc2)Cc2ccco2)n1	none
CCN1CCN(CCCNC(=O)Cn2c(-c3cccs3)cc3cc(Cl)ccc32)CC1	Pf Dd2 growth 11µM
CCc1cc(=O)n(CC(=O)Nc2ccc(OC)cc2)c(-c2ccccc2)n1	none
O=C(NC1CC1)[C@@H]1CN(Cc2cc(F)c(F)cc2F)C[C@H]1CO	none
O=C(NCCc1noc(C2CC2)n1)Nc1ccc(C(F)(F)F)cc1	none
COc1ccc(NC(=O)[C@@H]2COCC(=O)N2Cc2ccc(OC)c(OC)c2)cc1Cl	none
COCCNc1nc2cc(C(=O)N[C@@H]3CC[C@@H](N)C3)ccc2n1C	none
COc1nc2c(cc1CNC(=O)C1COCCO1)C(=O)N(C1CCCC1)C2 (stereo unspecified)	none
COCc1cc(CNC(=O)c2cn(C3CCC(N)CC3)nn2)[nH]n1 (stereo unspecified)	none
Cc1ccc(-n2ncc(C(=O)NCCCN3CCN(C)CC3)c2C2CCN(C(=O)OC(C)(C)C)CC2)cc1	none
COc1ccc(CN2CCCC3(CC(C(C)C)=NO3)C2)cc1 (stereo unspecified)	none
Cc1ccc(S(=O)(=O)N2CCC(n3cnnc3C(C)C)CC2)cc1F	none
COc1ccc(CN(Cc2ccco2)c2cnc(S(C)(=O)=O)nc2C(=O)Nc2ccc(C)c(Cl)c2)cc1	Pf Dd2 growth 10µM
COc1cc2c(C(=O)N3CCN(c4cccc(C(F)(F)F)c4)CC3)cn(CC(C)C)c(=O)c2cc1OC	Pf Dd2 growth 8.91µM
O=C1CN(C(=O)c2ccc(S(=O)(=O)N3CCCC3)cc2)C(c2ccccc2)c2cc(F)ccc2N1 (stereo unspecified)	none
O=C(Cn1ccn2nc3c(c2c1=O)CCCC3)NCc1cccs1	none
CN(Cc1cccc(C(F)(F)F)c1)S(=O)(=O)c1cccs1	none
COCCN(C)C[C@@H]1CN(C(=O)c2ccc(=O)n(C)c2)C[C@@H]1CO	none
O=C(CCc1cc(=O)[nH]o1)N[C@H](c1ccccn1)C1CC(O)C1 (stereo partly specified)	none
O=C(Cn1nc2n(c1=O)CCCCC2)Nc1ccccc1C(F)(F)F	none
O=C(CSC1=Nc2ccccc2C2=NC(CCC(=O)NC3CCCCC3)C(=O)N12)Nc1cccc(C(F)(F)F)c1 (stereo unspecified)	Pf Dd2 growth 10µM

Bioassay records as filed in PubChem BioAssay.
